Many of the other results were omitted from the sample, so hits are more common in it than they were.
MARV entry inh: inhibitors of Marburg virus binding or cell entry. Marburg virus pseudotyped entry inhibition, cell reporter. Potency, µM (titrated, usually from 37.8 µM), inactives show top-dose activity change, negative = inhibition, most hits filed as inhibitors. actives 1.8% (n = 300,000). AID 540276; calls by dose curve; tested in HEK293 cells; also: potency is read from the fitted curve at half-maximal effect; % is scaled to controls: 0 for no effect and ±100 for the full control effect
Lassa entry inh: blocks Lassa virus binding to or entry into cells; Lassa virus pseudotype entry inhibition, cell reporter; Potency, µM (highest dose often 37.9 µM), without a hit: top-dose activity change, negative = inhibition, hits mostly inhibitors; actives 1.2% (n = 300,000); calls by dose curve; tested in HEK293 cells; also: potency is read from the fitted curve at half-maximal effect; % is scaled to controls: 0 for no effect and ±100 for the full control effect; nearly all actives have a fitted effect of over 50% in size
VACV mCherry inh: inhibitors of vaccinia virus infection (mCherry reporter signal); Vaccinia virus mCherry reporter infection, fluorescence; Potency, µM (top dose mostly 36.5 µM), inactives show at the highest dose activity change, negative = inhibition, most hits filed as inhibitors; actives 0.63% (n = 310,000); AID 720579; calls by dose curve; tested in A549 cells; also: potency is read from the fitted curve at half-maximal effect; % is scaled to controls: 0 for no effect and ±100 for the full control effect; nearly all actives have a fitted effect of over 35% in size
VACV Venus inh: vaccinia inhibition (Venus reporter); Vaccinia virus Venus reporter expression, fluorescence; Potency, µM (series often up to 36.5 µM), for the others: at the highest dose activity change, negative = inhibition, usual class: inhibitors; actives 0.46% (n = 330,000); calls by dose curve; tested in A549 cells; also: potency is read from the fitted curve at half-maximal effect; % is scaled to controls: 0 for no effect and ±100 for the full control effect; nearly all actives have a fitted effect of over 30% in size
Shiga inhibitor: inhibitors of Shiga toxin in Vero cells; inhibition, % at 38.7 µM; AID 2315; Vero cells, Shiga toxin protein synthesis inhibition reporter; actives 9.2% (n = 290,000); in the data active = inhibition mostly above about 28%, no sharp cut-off; inactive = mostly below about 43%; also: 0% is about no effect
Cycloheximide cs: affects cycloheximide protein synthesis inhibition readout, counter-screen. max response, %. cell reporter, cycloheximide protein synthesis inhibition counterscreen. AID 2314. actives 12% (n = 300,000); in the data active = max response mostly above about 13%, no sharp cut-off; inactive = mostly below about 14%; also: read at 38.3 µM for the half of the compounds with a filed dose; 0% is about no effect
* = called active by the depositor; i = inactive; ? = inconclusive; . = no result given; + = active, no number; [ ] = another dose, or the depositor's remark.

SMILES | MARV entry inh | Lassa entry inh | VACV mCherry inh | VACV Venus inh | Shiga inhibitor | Cycloheximide cs
O=C(OCC(=O)N1CCOCC1)c1ccccc1Cc1ccccc1 | . | . | -8% | -15% | 60* | 39*
Cc1cc(N2CCN(C(=O)c3ccco3)CC2)n2nc(-c3cccc(Cl)c3)cc2n1 | 16µM* | 26µM* | . | . | 46 | -3
COc1cccc(NC(=O)C(Cc2ccccc2)NC(=O)C2CCC(C)CC2)c1 (stereo unspecified) | 5% | -21% | -19% | -16% | 18 | -3
O=S(=O)(Nc1cccc(-n2cnnn2)c1)c1cc(Cl)ccc1Cl | . | . | . | . | -9 | -2
COc1cccc(N/N=C/c2cccc(Br)c2O)c1 | 11µM* | 0% | ? | -7% | 88* | 30*
CC(C)OC(=O)Nc1ccc(-c2ccc(NC(=O)OC(C)C)cc2Cl)c(Cl)c1 | . | . | i | -16% | -5 | -1
COc1cccc(-c2nc(NC(C)(C)C)c3ccccc3n2)c1O | -27% | ? | . | . | 9 | -2
O=C1OC(Nc2ccc3ncccc3c2)c2ccccc21 (stereo unspecified) | 5% | 3% | -25% | -12% | 54* | 27*
Cc1ccc(NC(=O)C(=O)c2c[nH]c3ccccc23)cc1 | . | . | . | . | 47* | 33*
Cc1cccc(NC(=S)NNC(=S)NC2CCCCC2)c1C | 25%[46.1 µM] | -9%[46.1 µM] | -27% | -11% | 44* | 16*
Cc1nc2ccc(C(=O)Nc3ccc4nc[nH]c4c3)cc2[nH]1 | ? | ? | -10% | 2% | -8 | 5
N#Cc1c(NC(=O)c2cnn3cccnc23)sc2c1CCCC2 | ? | 13%[46.1 µM] | -16% | -17% | 41 | 14
CCc1ccc(/C=N/Nc2ncnc3nc[nH]c23)cc1 | ? | 7.9µM* | -13% | -22% | 82* | 40*
COCC(=O)Nc1cc(C(=O)N2CCCOc3c(cccc3OC)C2)c2c(c1)nc(C1CCC1)n2C | . | . | -9% | -11% | . | .
O=C(c1cc2ccccc2o1)N1CCCCCC1 | 19% | 22% | -2% | -18% | 62* | 46*
O=C(COC(=O)c1ccccc1Br)Nc1ccc(F)cc1 | . | . | . | . | 98* | 36*
Cc1cc(C(=O)N/N=C/c2cccnc2)n[nH]1 | -1%[46.1 µM] | 1%[46.1 µM] | -1% | -8% | 22 | 2
CCCOC(=O)C1=C(C)CS[C@@H]2[C@H](NC(=O)COc3ccccc3)C(=O)N12 | . | . | -11% | ? | . | .
CCOC(=O)c1ccc(CSc2nnc(-c3ccncc3)n2N)cc1 | -12% | 1% | . | -13% | 77 | 41*
O=S(=O)(Nc1ccc2nc(-c3ccc(Br)o3)[nH]c2c1)c1ccccc1 | . | . | . | . | 64 | 40*
O=C(COc1ccccc1)OCC(=O)N1CCCc2ccccc21 | 25% | 12% | i | -12% | . | .
Cc1cc(C)c2c(N)c(C(=O)NN)sc2n1 | . | . | ? | -11% | 78* | 45*
Cc1cc(C(=O)Nc2ccc(N3CCCCC3)cc2)no1 | ? | 11µM* | i | -2% | 39 | 16*
O=C(O)c1ccc(N=Cc2c(O)ccc3oc4c(c23)CCCC4)cc1 | . | . | . | . | 31 | 17*
O=C(NN=Cc1ccc2c(c1)OCO2)c1ccccc1 | ? | ? | ? | -23% | . | .
SMILES | MARV entry inh | Lassa entry inh | VACV mCherry inh | VACV Venus inh | Shiga inhibitor | Cycloheximide cs
CC(=O)c1ccc(N2CCN(C(=O)C3CCCN(S(=O)(=O)c4c(C)[nH]c(=O)[nH]c4=O)C3)CC2)cc1 (stereo unspecified) | 15%[46.1 µM] | 1% | -1% | -1% | 18 | -3
COc1ccc(C(=O)OCCN2CCOCC2)cc1 | 22% | 15% | . | 0% | 44* | 25*
CCc1ccc(S(=O)(=O)c2nnn3c2nc(N(C)Cc2ccccc2)c2cc(Cl)ccc23)cc1 | -11%[46.1 µM] | . | -7% | -9% | . | .
O=C(CCc1ccccn1)N1CCCC(N2CCN(c3ccc(F)cc3)CC2)C1 (stereo unspecified) | -13% | 1% | i | -7% | 15 | 1
Cc1cc(C)nc(NS(=O)(=O)c2ccc(N/C=C\C(=O)c3ccc(Cl)cc3)cc2)n1 | 12% | -44% | i | -13% | 53 | 19
Cc1[nH]c2ccccc2c1C(=O)COc1ccccc1F | 1%[46.1 µM] | 21% | -21% | ? | 74 | 25*
CCOc1ccc(N(C(C)C(=O)NCCSc2ccc(Cl)cc2)S(C)(=O)=O)cc1 (stereo unspecified) | -10%[46.1 µM] | ? | -24% | -26% | . | .
CCC(C)c1ccc(NC(=O)c2[nH]c(C)c(C(C)=O)c2C)cc1 (stereo unspecified) | ? | -17%[46.1 µM] | -9% | -4% | 71* | 23*
O=C(O)C/C(=C\c1ccc2c(c1)OCO2)c1nc2ccccc2s1 | 3%[46.1 µM] | 7% | 0% | 1% | 69* | 32*
O=C(NCCC1=CCCCC1)c1ccc([N+](=O)[O-])cc1 | ? | ? | i | -6% | 131* | 75*
Nc1nonc1C(=O)N/N=C/c1ccc(-c2cccc(C(=O)O)c2)o1 | . | . | . | . | 51* | 29*
CC(=O)Nc1ccc(C(=O)OCCc2ccccc2)cc1 | 2%[46.1 µM] | 14%[46.1 µM] | -6% | -8% | 64* | 42*
COc1ccc(-c2cc(C(=O)Nc3nc4ccccc4s3)c3ccccc3n2)cc1OC | ? | ? | . | . | 43* | 16*
COCCN1C(=O)C(CC(=O)Nc2ccc(C(=O)O)cc2)SC1=Nc1ccccc1 (stereo unspecified) | 4% | 0% | -11% | -5% | 10 | 1
CC(=O)N(Cc1cccnc1)c1cccc(-c2nc3ccccc3s2)c1 | ? | -22% | -6% | -25% | 63 | -2
Cc1ccccc1Nc1nc(CSc2nnc(-c3ccoc3C)n2C)cs1 | -1% | -9% | . | . | 58 | 21*
COc1ccc(C(=O)NCc2nnc(SCC(=O)NCCc3ccccc3)o2)cc1 | . | . | . | . | 0 | 1
CNC(=O)c1ccc(-c2cc(C(F)(F)F)nn2C)s1 | . | . | . | . | 63* | 38*
N#CCCSc1ccccc1NC(=O)c1cc(=O)c2ccccc2o1 | . | . | . | . | -3 | 14
Cc1ccc2[nH]c(=O)c(CN(Cc3nnnn3C3CCCC3)C3CCCCC3)cc2c1 | -3% | 1% | ? | -16% | 1 | -1
Cc1ccc(C)c(-c2csc(Nc3ncccn3)n2)c1 | . | . | . | . | 12 | -1
Cn1c(/C=N/NC(=O)c2ccccc2)nc2ccccc21 | ? | ? | -15% | -9% | 75* | 31*
Clc1ccc(C2=NNC(=NCc3ccc4c(c3)OCO4)SC2)cc1 | 13µM* | ? | -25% | -6% | 27 | 1
CCOc1ccccc1NC(=O)COC(=O)C1CC(=O)N(c2c(C)cccc2C)C1 (stereo unspecified) | 5%[46.1 µM] | 6% | -15% | -11% | -6 | 0
COc1ccc(-c2noc(-c3ccc(NCCc4ccccc4)c([N+](=O)[O-])c3)n2)cc1OC | 0%[46.1 µM] | 11%[46.1 µM] | -6% | -9% | . | .
CSc1ccc(/C=C2\C=Cc3ccccc32)cc1 | . | . | 16% | -4% | . | .
COc1ccc(NC(=O)Nc2ccc3nccnc3c2)cc1 | ? | -15% | . | -15% | 80 | 22*
Cc1cc(C(=O)OCC(=O)N2CC(C)OC(C)C2)c(C)n1-c1ccccc1 (stereo unspecified) | 5% | -9% | -26% | -3% | . | .
COC(=O)c1ccc(Oc2ccc(C(F)(F)F)cn2)cc1 | -25%[46.1 µM] | 5%[46.1 µM] | i | -14% | 45* | 28*
CC12CN3CCN(CC(C3)/C1=N\NC(=O)Nc1cccc(Cl)c1)C2 | ? | 8%[46.1 µM] | i | 2% | 50 | 26*

Screening data deposited in PubChem BioAssay by National Center for Advancing Translational Sciences (NCATS).
